Marburg entry inh: inhibitors of Marburg virus binding or cell entry. Potency, µM (series often up to 37.8 µM), for the others: at the top dose activity change, negative = inhibition, hits mostly inhibitors. 1.8% of 300,000 active. Marburg virus pseudotyped entry inhibition, cell reporter; calls by dose curve; tested in HEK293 cells; also: potency is read from the fitted curve at half-maximal effect
LASV entry inh: blocks Lassa virus binding to or entry into cells; Lassa virus pseudotype entry inhibition, cell reporter; Potency, µM (series often up to 37.9 µM), inactives show at the top dose activity change, negative = inhibition, actives largely listed as inhibitors; 1.2% of 300,000 active; calls by dose curve; tested in HEK293 cells; also: potency is read from the fitted curve at half-maximal effect; nearly all actives have a fitted effect of over 50% in size
HCV inh: inhibitors of hepatitis C virus infection; Huh7.5.1 HCVcc-Cre infection, luciferase reporter, 44 h; Potency, µM (doses to about 41.8 µM), without a hit: top-dose activity change, negative = inhibition, most hits filed as inhibitors; 3.4% of 340,000 active; AID 651820; active = well fitted inhibition curve with a large enough effect; inconclusive = small, poorly fitted or top-dose-only effect, or another doubt; inactive = no such curve, though single readings can be large or run the other way; also: potency is read from the fitted curve at half-maximal effect
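Antiviral activity was scored by luciferase reporter output from cells infected with HCVcc-Cre (~0.5 moi) in presence of compound, 44 h infection period, cells seeded 1,000/well 4 h prior.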
FMDV antiviral: blocks foot and mouth disease virus | FMDV antiviral cell-based qHTS | Potency, µM (series often up to 57.9 µM), for inactives: at the top dose activity change, negative = inhibition, actives largely listed as inhibitors | 1.2% of 410,000 active | AID 1159524; calls by dose curve; tested in HEK293T cells; also: read-out not given here; potency is read from the fitted curve at half-maximal effect; nearly all actives have a fitted effect of over 45% in size
HCMV antiviral: inhibitors of human cytomegalovirus; activity change, negative = inhibition, % at 57.5 µM; 4.5% of 410,000 active; HFF cells, HCMV-luciferase reporter, 72 h; active compounds read low; AID 1259415; in the data active = activity change below about -60%; inconclusive = no clear call, values can overlap the other calls; inactive = above about -39%
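Cell-based, HFFs, 1000 cells/well, 16 h 37C; cpds in DMSO + HCMV-luc, MOI 1 PFU/cell; 72 h 37C; OneGlo luminescence after 5 min RT; norm. to buffer vs Salinomycin 10uM.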
An asterisk follows results filed as active; [ ] = remark or other dose. This is a sample that favours compounds with a hit; in the whole collection about 7.9% have one here. % is scaled to controls: 0 for no effect and ±100 for the full control effect.

For CCNC(=O)c1cc2c(=O)n3cccc(C)c3nc2n(CCc2ccccc2)c1=N the results were Marburg entry inh 8%, LASV entry inh 4%, HCV inh inconclusive, FMDV antiviral -22% and HCMV antiviral -103*.
For CN1CCN(/N=C/c2ccc(N(c3ccccc3)c3ccccc3)cc2)CC1 the results were Marburg entry inh 1.3µM*, LASV entry inh 0.63µM*, HCV inh inconclusive, FMDV antiviral inconclusive and HCMV antiviral 9.
CCC(C)(C)n1nnnc1C(c1cc2ccc(OC)cc2[nH]c1=O)N1CCc2ccccc2C1 (configuration not stated) was read as Marburg entry inh -22%, LASV entry inh -12%, HCV inh inconclusive, FMDV antiviral -12% and HCMV antiviral -75*.
For CS(=O)(=O)c1ccc(NC(=O)c2cccc(S(=O)(=O)N3CCN(Cc4ccccc4)CC3)c2)cc1 the results were Marburg entry inh inconclusive, LASV entry inh inconclusive, HCV inh 10µM*, FMDV antiviral inconclusive and HCMV antiviral inconclusive.
Screening CCn1c(C(=O)NCc2ccc(OC(C)C)cc2)cc2oc3ccccc3c21 returned Marburg entry inh inconclusive, FMDV antiviral -15% and HCMV antiviral -79*.
`Cc1ccc(C(=O)c2cn(CC(=O)Nc3ccc4c(c3)OCCO4)c3nc(C)ccc3c2=O)cc1` gave LASV entry inh 0%[46.1 µM], FMDV antiviral 3% and HCMV antiviral -37.
For CCN1CCN(c2cc(C)c3cc(NC(=S)N4CCOCC4)ccc3n2)CC1 the results were HCV inh inconclusive, FMDV antiviral 30% and HCMV antiviral -27.
COc1ccc(Nc2cc(Nc3cc(OC)c(OC)c(OC)c3)ncn2)cc1 was read as Marburg entry inh 16µM*, LASV entry inh -11%, HCV inh inconclusive, FMDV antiviral inconclusive and HCMV antiviral -90*.
For COc1ccc(Nc2ncnc3c2cnn3Cc2ccc(C)cc2)cc1 the results were Marburg entry inh inconclusive, LASV entry inh inconclusive, HCV inh 11µM*, FMDV antiviral 28µM* and HCMV antiviral -39.
Cc1cccc(NC(=O)c2ccc3oc(=O)c(S(=O)(=O)c4ccc(F)cc4)cc3c2)c1C was read as Marburg entry inh 14%[46.1 µM], LASV entry inh 7%[46.1 µM], FMDV antiviral 32µM* and HCMV antiviral 46.
For Fc1ccc(-n2nnnc2-c2cnc(-c3cccs3)nc2C(F)(F)F)cc1 the results were Marburg entry inh inconclusive, LASV entry inh inconclusive, HCV inh 10µM*, FMDV antiviral 16µM* and HCMV antiviral -86*.
`C[C@@H]1CC[C@H]2C(=O)N(Cc3ccccc3)C[C@H](O)CN2[C@H]1c1ccc(Br)cc1` gave Marburg entry inh -24%[14.2 µM].
Screening Cc1ccc(-n2nnnc2-c2cnc(-c3cccnc3)nc2C(F)(F)F)cc1 returned Marburg entry inh -37%, LASV entry inh inconclusive, HCV inh 10µM*, FMDV antiviral 22µM* and HCMV antiviral inconclusive.
`COCc1c(C(=O)NCC2CCCN(C)C2)cnn1-c1ncc2c(n1)-c1ccccc1CCC2` (configuration not stated) gave FMDV antiviral 6%.
Screening O=c1c2ccccc2nc(-c2ccccc2)n1-c1ccccc1 returned HCV inh -8%, FMDV antiviral -24% and HCMV antiviral -5.
`Cc1ccc(-c2noc(CCCC(=O)NC3CCCCC3)n2)cc1` gave Marburg entry inh inconclusive, LASV entry inh -23%, HCV inh inconclusive, FMDV antiviral inconclusive and HCMV antiviral -77*.
Screening CCOc1cc(C(=O)N2CC(=O)Nc3ccc(F)cc3C2c2ccccc2)cc(OCC)c1OCC (configuration not stated) returned Marburg entry inh -19%[46.1 µM], LASV entry inh 21%[46.1 µM], FMDV antiviral -7% and HCMV antiviral 19.
Screening CN(C)S(=O)(=O)c1ccc(N2CCCC2)c(C(=O)Nc2ccccc2)c1 returned Marburg entry inh 7%, LASV entry inh 5%, HCV inh 6%, FMDV antiviral -19% and HCMV antiviral -67*.
`COc1cccc(/C=C2\SC(=S)N(CCCC(=O)NC3=NCCS3)C2=O)c1` gave HCV inh 11%, FMDV antiviral -15% and HCMV antiviral -29.
Screening c1ccc(-c2nnc(CSc3nc4ccccc4[nH]3)o2)cc1 returned Marburg entry inh 4%, LASV entry inh 2%, HCV inh 22%, FMDV antiviral -15% and HCMV antiviral -20.
Screening COCCN(C)C(=O)c1cnn(-c2nccc(-c3cc(C)sc3C)n2)c1C returned FMDV antiviral 44%.
Cn1nccc1C(=O)Nc1ccc(Cl)cc1 was read as Marburg entry inh 3%, LASV entry inh 9%, HCV inh 15% and HCMV antiviral 17.
Cc1cc(C)c(S(=O)(=O)Nc2ccc(-c3ccc(N4CCCCCC4)nn3)cc2)c(C)c1 was read as LASV entry inh -12%[46.1 µM], FMDV antiviral 40% and HCMV antiviral -7.
Screening Cc1cccc(NC(=O)CSc2nc3ccc(N4C(=O)c5ccccc5C4=O)cc3s2)c1C returned Marburg entry inh 0%, LASV entry inh -3%, HCV inh 10%, FMDV antiviral 17% and HCMV antiviral 3.
For CN1CCN(C(=O)c2ccc3c(c2)S(=O)(=O)c2ccccc2C3=O)CC1 the results were HCV inh -18%[8.37 µM], FMDV antiviral -13% and HCMV antiviral -62*.
Screening COc1ccc2nc3cc(Cl)ccc3c(Nc3cc(C(C)C)c(O)cc3C)c2c1 returned Marburg entry inh 11µM*, LASV entry inh inconclusive, HCV inh 11µM*, FMDV antiviral inconclusive and HCMV antiviral inconclusive.
CCOc1ccc(CNC(=O)C2CCCN(c3nn4cc(-c5ccc(F)cc5)nc4s3)C2)cc1 (configuration not stated) was read as LASV entry inh inconclusive, FMDV antiviral -10% and HCMV antiviral active.
COc1cc(OC)cc(-c2cc3nc(C)c(CCC(=O)NCc4ccc(Cl)cc4)c(C)n3n2)c1 was read as Marburg entry inh 4.5µM*, LASV entry inh inconclusive, FMDV antiviral 13µM* and HCMV antiviral -61*.
`Cc1[nH]c2ccc(C(=O)OC(C)C(=O)N(C)c3ccccc3)cc2c1C` (configuration not stated) gave Marburg entry inh 14%, LASV entry inh 5µM*, HCV inh inconclusive and FMDV antiviral -34%.
`Cc1ccc(S(=O)(=O)N2CCN(CC(=O)Nc3ccc([N+](=O)[O-])cc3)CC2)cc1C` gave Marburg entry inh 4%, LASV entry inh 5%, HCV inh -16%, FMDV antiviral -26% and HCMV antiviral inconclusive.
Screening Cn1cccc1C(=O)N1CCC2(CCN(Cc3ccncc3)CC2)CC1 returned FMDV antiviral -17%.
